From PubChem
DENV2 CPE: inhibitors of DENV2 cytopathic effect, primary screen, cell-based, plate reader, single concentration; DENV2-infected cells, cytopathic effect rescue; CPE inhibition, % at 9.99 µM; hit rate 1.7% among 350,000; in the data active means CPE inhibition above about 20%, passing the limit was not always enough; inconclusive means no clear call, values can overlap the other calls; tested in BHK-21 cells
Rtt109 HAT inh: inhibitors of C. albicans Rtt109/Vps75 HAT, primary screen, biochemical, ThioGlo CoA-SH fluorescence, plate reader | Histone acetyltransferase RTT109 (Candida albicans (strain SC5314 / ATCC MYA-2876)), … | purified Rtt109/Vps75, 4 h | inhibition, % at 34.9 µM | hit rate 0.16% among 330,000;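 active means inhibition of at least 50% in every replicate; inconclusive means best replicate reaches 50% inhibition but some replicates fall short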
PDI inh: inhibitors of human PDI, primary screen, biochemical, turbidity, single point, plate reader | hit rate 0.052% among 350,000 | Protein disulfide-isomerase (Homo sapiens), P07237 | inhibition, % at 10 µM | PDI insulin aggregation turbidity, A650, 90 min;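 active means mean inhibition across replicates of 30% or more, whatever share of single replicates reach that level; inconclusive means mean inhibition below 30% while every single replicate reaches 30%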
Target sequence (P07237 whole entry, looked up): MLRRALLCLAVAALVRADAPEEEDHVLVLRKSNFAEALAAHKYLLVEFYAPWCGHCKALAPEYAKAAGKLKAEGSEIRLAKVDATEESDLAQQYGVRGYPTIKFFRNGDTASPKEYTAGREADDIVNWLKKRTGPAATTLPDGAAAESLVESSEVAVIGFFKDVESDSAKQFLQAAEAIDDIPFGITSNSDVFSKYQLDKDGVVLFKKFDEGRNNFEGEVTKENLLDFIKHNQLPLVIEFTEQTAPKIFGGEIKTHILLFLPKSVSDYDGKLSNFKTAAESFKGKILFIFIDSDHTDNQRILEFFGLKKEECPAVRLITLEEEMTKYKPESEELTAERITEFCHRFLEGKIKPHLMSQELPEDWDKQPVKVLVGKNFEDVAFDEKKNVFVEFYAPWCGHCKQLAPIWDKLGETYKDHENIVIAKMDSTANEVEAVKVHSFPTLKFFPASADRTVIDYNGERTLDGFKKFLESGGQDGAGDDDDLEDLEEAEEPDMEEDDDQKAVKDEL
ERp5 block: inhibitors of ERp5-driven insulin aggregation, primary screen, biochemical, turbidity, absorbance 650 nm, single point | Protein disulfide-isomerase A6 (Homo sapiens), Q15084 | 90 min | inhibition, % at 9.99 µM | hit rate 0.05% among 350,000;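 active means mean replicate inhibition above about 25%, with every replicate also reaching it, limit read from the data, passing the limit was not always enough; inconclusive means only one of those two criteria met; inactive means neither criterion met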
SIRT5 inh: SIRT5 desuccinylase inhibitors, primary screen, biochemical, fluorescence imaging, single point, set 5 | NAD-dependent protein deacylase sirtuin-5, mitochondrial (Homo sapiens), Q9NXA8 | Purified SirT5, succinyl-peptide AMC, trypsin-coupled fluorescence | inhibition, % at 15 µM | hit rate 1.1% among 330,000; in the data active means inhibition above about 15%; inconclusive means no clear call, values can overlap the other calls
Hits are given with their value; - = inactive; ? = inconclusive; . = no result given; ! = not confirmed by another sample. The list is not random: actives were taken first. Their share in the collection is about 2.3%.

SMILES	DENV2 CPE	Rtt109 HAT inh	PDI inh	ERp5 block	SIRT5 inh
Cc1noc(C)c1S(=O)(=O)Nc1ccc2c(c1)CC(=O)N([C@@H](C)CO)C[C@@H](C)[C@H](CN(C)Cc1ccncc1)O2	.	.	.	-	-
CSc1nc(Cl)c(Br)c(Nc2c[nH]c(=O)[nH]c2=O)n1	52	-	-	-	.
CCCNC(=O)N(C)C[C@H]1Oc2cc(-c3cncnc3)ccc2S(=O)(=O)N([C@H](C)CO)C[C@@H]1C	-	.	.	-	-
COc1ccc(NC(=O)N(C)C[C@@H]2Oc3ccc(NC(=O)Nc4ccc(F)cc4)cc3CC(=O)N([C@@H](C)CO)C[C@@H]2C)cc1	50	.	.	79	-
C[C@H]1CN([C@@H](C)CO)C(=O)c2cc(C#CCc3ccccc3)cnc2O[C@@H]1CN(C)Cc1ccc(C(=O)O)cc1	-	.	.	-	-
COc1ccccc1S(=O)(=O)N(C)C[C@H]1Oc2cc(C#CCC(C)C)ccc2S(=O)(=O)N([C@@H](C)CO)C[C@H]1C	-	.	.	-	-
COc1ccc(S(=O)(=O)Nc2ccc3c(c2)CC(=O)N([C@H](C)CO)C[C@@H](C)[C@@H](CN(C)Cc2ccc(Oc4ccccc4)cc2)O3)cc1	-	.	.	-	16
COc1ccc2c(c1)[C@@H](NC(=O)C(F)(F)F)[C@@H]1CCCC[C@]21c1ccccc1	-	.	.	-	-
CN(C)c1ccc2c(c1)[C@@H]1C[C@H](CC(=O)NCC3CC3)O[C@@H](CO)[C@@H]1O2	-	.	.	-	-
C[C@H](O)C#Cc1ccc([C@H]2[C@@H](CO)N3CCCCN(C(=O)c4ccc5c(c4)OCO5)C[C@H]23)cc1	?	.	.	-	-
CC(C)NC(=O)Nc1ccc2c(c1)C(=O)N([C@H](C)CO)C[C@@H](C)[C@H](CN(C)Cc1ccncc1)O2	-	.	.	-	-
COC(=O)N1C(=O)[C@](c2ccc(Cl)cc2)(C(C)C)N1C(=O)OC	50	-	-	-	.
CCCCCCn1cc(C(=O)O)c(=O)c2cc(F)c(N3CCN(C)CC3)cc21	.	-	-	.	.
COC(=O)Nc1ccc(S(=O)(=O)N2CCCCC2)cc1	.	.	-	.	.
COc1ccc2c3c(n(C)c2c1)[C@@H](CO)N(C(=O)Nc1ccc(F)cc1)CC31CCN(C(=O)c2ccccc2F)CC1	40	.	.	-	-
CC1C(=O)N(Cc2cn(CCC3OCCCO3)nn2)CCS(=O)(=O)N1Cc1ccc(-c2ccccc2)cc1 (configuration not stated)	-	.	-	-	-
Cc1noc(C)c1NC(=O)Nc1cccc2c1O[C@@H](CN(C)Cc1ccc(Oc3ccccc3)cc1)[C@@H](C)CN([C@H](C)CO)C2=O	-	.	.	-	37
C[C@@H]1COC(=O)[C@@H](CC(=O)OC(C)(C)C)C/C=C\C[C@@H](CC(=O)NCCO)C(=O)N1	24.2	-	-	-	-
COc1ccccc1C(=O)N1[C@@H](C(C)C)COc2cc(Br)ccc2S1(=O)=O	78	-	-	-	-
CC1(C)CC(=O)C2=C(C1)NC(=O)NC2c1ccc(Cl)cc1 (configuration not stated)	23	-	-	-	-
Cc1ccc(S(=O)(=O)N2CCC(C(=O)Nc3ccc(S(=O)(=O)N4CCCC4)cc3)CC2)cc1	-	-	32	-	-
C[C@H]1CN([C@@H](C)CO)C(=O)c2cc(C#CC3CC3)cnc2O[C@H]1CN(C)Cc1ccccn1	-	.	.	-	-
O=C(c1ccccc1)N1CC[C@@H]2[C@@H](CO)Nc3ccc(-c4ccccc4F)cc3[C@@H]21	33	.	.	-	-
C[C@]12CCC3C4(C=CC5(C=C4C(=O)C4CCCCC4)C[C@@H](O)CC[C@]35C)C1CC[C@@]2(O)CN1CCC(n2c(=O)[nH]c3ccccc32)CC1 (some centres not stated)	-	.	.	-	-
CCn1c2ccccc2c2cc(NC(=O)c3ccccc3[N+](=O)[O-])ccc21	31.8	-	-	-	-
SMILES	DENV2 CPE	Rtt109 HAT inh	PDI inh	ERp5 block	SIRT5 inh
CO[C@@H]1CN(C)C(=O)c2ccc(NS(C)(=O)=O)cc2OC[C@@H](C)N(C(=O)C2CCOCC2)C[C@H]1C	-	.	.	-	-
CN1CCCCN2[C@@H](CO)[C@H](c3ccc(-c4ccccc4)cc3)[C@@H]2C1	32	.	.	-	-
C/C=C/c1ccc2c(c1)O[C@H](CN(C)C(=O)c1ccc3c(c1)OCO3)[C@@H](C)CN([C@@H](C)CO)S2(=O)=O	-	.	.	-	-
C[C@@H]1CN([C@@H](C)CO)S(=O)(=O)c2ccc(-c3ccccc3)cc2O[C@@H]1CN(C)C(=O)c1ccc2c(c1)OCO2	-	.	.	-	16
C[C@@]12C(=O)N(CCc3c[nH]c4ccccc34)CC(=O)N1[C@H]1c3ccccc3OC[C@@H]1[C@@H]2c1ccccc1	54	-	-	-	.
C[C@H]1CN([C@@H](C)CO)C(=O)c2cc(C3=CCCCC3)cnc2O[C@@H]1CN(C)Cc1ccccc1F	-	.	.	-	-
COc1ccc(Nc2c(-c3ccc(C)cc3)nc3cnccn23)cc1	-	-	-	-	18.0
COc1cccc(S(=O)(=O)N[C@@H]2CC[C@H](CC(=O)NC3Cc4ccccc4C3)O[C@H]2CO)c1	-	.	.	-	-
COCC#Cc1ccc2c(c1)O[C@H](CN(C)CC1CCOCC1)[C@@H](C)CN([C@@H](C)CO)S2(=O)=O	-	.	.	-	-
CCC(=O)N1CC2(C1)CN(C(=O)Nc1ccc(F)cc1)[C@H](CO)c1c2c2ccc(OC)cc2n1C	80	.	.	.	.
CC(=O)Nc1cccc(OCc2cccc([N+](=O)[O-])c2)c1	-	-	-	-	.
C[C@H]1CN([C@@H](C)CO)S(=O)(=O)c2ccc(C#Cc3ccncc3)cc2O[C@@H]1CN(C)S(=O)(=O)c1ccc(F)cc1	-	.	.	-	-
O=C(C[C@@H]1C[C@@H]2c3cc(NC(=O)C4CCC4)ccc3O[C@@H]2[C@H](CO)O1)NC1CCCC1	-	.	.	-	-
COc1ccc2c3c([nH]c2c1)[C@H](CO)N(C(=O)c1cccnc1)CC31CN(Cc2cccnc2)C1	-	.	.	-	-
C[C@@H]1CN([C@@H](C)CO)C(=O)c2cc(C#Cc3ccccc3)cnc2O[C@@H]1CN(C)C(=O)c1ccccc1F	-	.	.	-	-
CC(=O)CC(=O)O[C@@H]1C=C[C@H](NC(=O)OC(C)(C)C)C1	29	.	.	-	.
Cn1c(=O)oc2cc(S(=O)(=O)N3CCCC(C(=O)NCCN4CCOCC4)C3)ccc21 (configuration not stated)	83.4	-	-	-	-
C[C@H](CO)N1C[C@H](C)[C@@H](CN(C)Cc2ccc(Oc3ccccc3)cc2)Oc2ccc(NS(=O)(=O)c3ccc(Cl)cc3)cc2CC1=O	-	.	.	-	19
